Assay results as given in PubChem BioAssay (NCI).
The panel holds about 83,000 compounds, 20% with a hit somewhere; the sample as a whole holds those more often.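 A percent growth of 40 corresponds to 60% growth inhibition; 0 means no net growth; -100 means all cells died. Active threshold: below 10.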 Unmarked numbers belong to inactive results. Calls of active or inactive are those of the source.

These molecules were tested on SF-268 CNS (assay: NCI-60 one-dose screen, 48 h (100 = growth as untreated, 0 = no growth, -100 = all killed)). Settings: 10 µM unless noted.
Work on `CCC1S/C(=N\N=C(/C)c2ccco2)N(c2ccccc2)C1=O` (stereo not drawn) yielded a growth of 100%.
`C#C[C@H](O)/C=C/CCCCCCC#C[C@H](O)CC[C@@H](O)C#CCCCCCC/C=C/[C@@H](O)C#C` gave a growth of 85.1%.
`O=[N+]([O-])c1cccc2cc(S(=O)(=O)O)ccc12` was tested, and the growth was 104%.
With `Nc1ccc(S(=O)(=O)Nc2cc(I)cc(I)c2)cc1` the growth was 108%.
Molecule `O=C(Nc1ccc(-n2cc(-c3ccncc3)c(-c3ccc(O)c(Cl)c3)n2)cc1)Nc1cc(C(F)(F)F)cc(C(F)(F)F)c1` has a growth of 70.8%.
In the case of `O[C@@H]1CCO[C@H](c2ccc3ccccc3c2)C1`, the growth is reported as 96.2%.
`COc1cc(Cn2cc3c(c2)-c2onc(CO)c2CC3)cc(OC)c1OC` showed a growth of 96%.
In the case of `CN(C)CCS(=O)(=O)Nc1cc(-c2ccc3ncnc(Nc4ccc(F)c(Cl)c4)c3c2)cnc1Cl`, the growth is reported as -20.9% (active).
With `CCN(CC)c1ccc(C2CC(c3cc(OC)c(OC)c(OC)c3)=NN2)cc1` (stereo not drawn) the growth was 28.1%.
With `CCn1cc(C(=O)O)c(=O)c2cc(F)c(N3CCN(CC(=O)Nc4ccc(C(C)=O)cc4)CC3)cc21` the growth was 102%.
In the case of `CCOc1ccc(-n2c(-c3cc(OC)c(OC)c(OC)c3)nnc2-c2ccc(OC)cc2N)cc1`, the growth is reported as 86.9%.
Work on `COc1ccc(/C(=C/c2cc(OC)c(OC)c(OC)c2)[N+](=O)[O-])cc1` yielded a growth of 17.6%.
Molecule `O=C(Nc1cccc([N+](=O)[O-])c1)Nc1cccc([N+](=O)[O-])c1` has a growth of 82.6%.
Work on `COc1ccc(-c2nn(-c3ccc(NC(=O)Nc4cc(C(F)(F)F)cc(C(F)(F)F)c4)cc3)cc2-c2ccncc2)cc1Cl` yielded a growth of 21.8%.
`O=c1c2ccccc2sc2c(NCCCNCCO)nc3ccccc3c12` gave a growth of 37.5%.
For `O=C(NNC(=O)c1ccc([N+](=O)[O-])cc1)c1ccc([N+](=O)[O-])cc1`, the growth was 101%.
Work on `CCN(CC)C(=O)C1CCN(C(=O)c2ccccc2)CC1` yielded a growth of 92.7%.
`O=S(=O)(O)c1ccc(F)cc1` showed a growth of 93.2%.
`Cc1cc(SCc2ccc(Cl)cc2Cl)nc(SCc2ccc(Cl)cc2Cl)n1` was tested, and the growth was 102%.
`CCOC(=O)c1noc2c1CCc1cn(Cc3cc(OC)cc(OC)c3)cc1-2` showed a growth of 96.8%.
Molecule `CC(C)(C)C(=O)Nc1nc2c(s1)CCc1ccn(S(=O)(=O)c3ccccc3)c1-2` has a growth of 89.5%.
`CCCCCCCCCCCCCCCCNc1ccccc1` gave a growth of 86.6%.
With `Cc1nc(N)nc(SCc2ccccc2)c1Br` the growth was 96.1%.
With `O=S(c1ccccc1)c1ccc2nnnn2n1` (stereo not drawn) the growth was 97.1%.
`O=C1COc2ccccc2C(=O)N1CCCCN1CCCCC1` showed a growth of 100%.
With `O=C(COc1ccc(Cl)cc1Cl)N1N=C(c2ccc(Cl)cc2Cl)CC1(O)c1cc(F)c(Cl)cc1Cl` (stereo not drawn) the growth was 103%.
For `CC(CCC(=O)O)[C@H]1CCC2C3C(=O)C[C@@H]4CC(=O)CC[C@]4(C)C3CC(=O)[C@@]21C` (stereo partly drawn), the growth was 110%.
`COc1ccc(-c2nn(-c3ccc(NC(=O)Nc4ccc(Cl)c(C(F)(F)F)c4)cc3)cc2-c2ccncc2)cc1Cl` showed a growth of 19%.
Molecule `O=C1COc2ccccc2C(=O)N1CCCCNc1ccccc1` has a growth of 73.2%.
`O=C1CCC(c2c(O)cc(O)c3c(=O)c(O)c(-c4ccc(O)c(O)c4)oc23)N1` (stereo not drawn) gave a growth of 96.4%.
In the case of `CCCCCCCCCCCCCCCC(=O)NS(=O)(=O)OC[C@H]1O[C@@H](n2cnc3c(N)ncnc32)[C@H](O)[C@@H]1O`, the growth is reported as -42.6% (active).
In the case of `CN(CCNCc1ccccn1)CCNCc1ccccn1`, the growth is reported as 20.3%.
`CCN(CC)CCNCC(O)Cc1ccc(OC)cc1` (stereo not drawn) showed a growth of 107%.
In the case of `CN1CCN(Cn2nc(-c3cc(Cl)cc(Cl)c3Cl)n(/N=C/c3ccc(Cl)cc3)c2=S)CC1`, the growth is reported as 117%.
Work on `Cn1cnc([N+](=O)[O-])c1N1c2ccncc2Sc2ccncc21` yielded a growth of 101%.
Molecule `O=C(O)c1cccc2oc(-c3ccccc3O)nc12` has a growth of 45%.
In the case of `Nn1c(CN2CCN(c3cc4c(cc3F)c(=O)c(C(=O)O)cn4C3CC3)CC2)n[nH]c1=S`, the growth is reported as 95.9%.
For `Cc1ccc2nc(-c3ccc(-n4on4-c4ccc(/C=C/c5ccc(-n6on6-c6ccc(-c7nc8ccc(C)cc8s7)cc6)cc5S(=O)(=O)O)c(S(=O)(=O)O)c4)cc3)sc2c1`, the growth was 99.8%.
In the case of `CC(C)(C)NCC(O)COc1c(Br)c(Br)c(Br)c2c1OC(C)(C)C2` (stereo not drawn), the growth is reported as 4.14% (active).

What follows are molecules tested on SF-295 CNS in the same assay as above. Settings: 10 µM unless noted.
`CCC1S/C(=N\N=C(/C)c2ccco2)N(c2ccccc2)C1=O` (stereo not drawn) gave a growth of 123%.
In the case of `C#C[C@H](O)/C=C/CCCCCCC#C[C@H](O)CC[C@@H](O)C#CCCCCCC/C=C/[C@@H](O)C#C`, the growth is reported as 87.4%.
For `O=[N+]([O-])c1cccc2cc(S(=O)(=O)O)ccc12`, the growth was 104%.
With `Nc1ccc(S(=O)(=O)Nc2cc(I)cc(I)c2)cc1` the growth was 113%.
For `O=C(Nc1ccc(-n2cc(-c3ccncc3)c(-c3ccc(O)c(Cl)c3)n2)cc1)Nc1cc(C(F)(F)F)cc(C(F)(F)F)c1`, the growth was 19.6%.
`O[C@@H]1CCO[C@H](c2ccc3ccccc3c2)C1` gave a growth of 102%.
In the case of `COc1cc(Cn2cc3c(c2)-c2onc(CO)c2CC3)cc(OC)c1OC`, the growth is reported as 92.1%.
`CN(C)CCS(=O)(=O)Nc1cc(-c2ccc3ncnc(Nc4ccc(F)c(Cl)c4)c3c2)cnc1Cl` gave a growth of 10.1%.
With `CCN(CC)c1ccc(C2CC(c3cc(OC)c(OC)c(OC)c3)=NN2)cc1` (stereo not drawn) the growth was 33.9%.
In the case of `CCn1cc(C(=O)O)c(=O)c2cc(F)c(N3CCN(CC(=O)Nc4ccc(C(C)=O)cc4)CC3)cc21`, the growth is reported as 103%.
`CCOc1ccc(-n2c(-c3cc(OC)c(OC)c(OC)c3)nnc2-c2ccc(OC)cc2N)cc1` gave a growth of 84.8%.
Molecule `COc1ccc(/C(=C/c2cc(OC)c(OC)c(OC)c2)[N+](=O)[O-])cc1` has a growth of 103%.
For `O=C(Nc1cccc([N+](=O)[O-])c1)Nc1cccc([N+](=O)[O-])c1`, the growth was 34.6%.
In the case of `COc1ccc(-c2nn(-c3ccc(NC(=O)Nc4cc(C(F)(F)F)cc(C(F)(F)F)c4)cc3)cc2-c2ccncc2)cc1Cl`, the growth is reported as 4% (active).
In the case of `O=c1c2ccccc2sc2c(NCCCNCCO)nc3ccccc3c12`, the growth is reported as -3.85% (active).
With `O=C(NNC(=O)c1ccc([N+](=O)[O-])cc1)c1ccc([N+](=O)[O-])cc1` the growth was 94.2%.
`CCN(CC)C(=O)C1CCN(C(=O)c2ccccc2)CC1` showed a growth of 96.7%.
Work on `O=S(=O)(O)c1ccc(F)cc1` yielded a growth of 96.1%.
With `Cc1cc(SCc2ccc(Cl)cc2Cl)nc(SCc2ccc(Cl)cc2Cl)n1` the growth was 95.8%.
`CCOC(=O)c1noc2c1CCc1cn(Cc3cc(OC)cc(OC)c3)cc1-2` gave a growth of 95.3%.
In the case of `CC(C)(C)C(=O)Nc1nc2c(s1)CCc1ccn(S(=O)(=O)c3ccccc3)c1-2`, the growth is reported as 91.7%.
`CCCCCCCCCCCCCCCCNc1ccccc1` was tested, and the growth was 102%.
In the case of `Cc1nc(N)nc(SCc2ccccc2)c1Br`, the growth is reported as 99.1%.
`O=S(c1ccccc1)c1ccc2nnnn2n1` (stereo not drawn) was tested, and the growth was 102%.
In the case of `O=C1COc2ccccc2C(=O)N1CCCCN1CCCCC1`, the growth is reported as 93.9%.
With `O=C(COc1ccc(Cl)cc1Cl)N1N=C(c2ccc(Cl)cc2Cl)CC1(O)c1cc(F)c(Cl)cc1Cl` (stereo not drawn) the growth was 117%.
Molecule `CC(CCC(=O)O)[C@H]1CCC2C3C(=O)C[C@@H]4CC(=O)CC[C@]4(C)C3CC(=O)[C@@]21C` (stereo partly drawn) has a growth of 92.9%.
For `COc1ccc(-c2nn(-c3ccc(NC(=O)Nc4ccc(Cl)c(C(F)(F)F)c4)cc3)cc2-c2ccncc2)cc1Cl`, the growth was -25.9% (active).
`O=C1COc2ccccc2C(=O)N1CCCCNc1ccccc1` gave a growth of 96.3%.
Molecule `O=C1CCC(c2c(O)cc(O)c3c(=O)c(O)c(-c4ccc(O)c(O)c4)oc23)N1` (stereo not drawn) has a growth of 101%.
With `CCCCCCCCCCCCCCCC(=O)NS(=O)(=O)OC[C@H]1O[C@@H](n2cnc3c(N)ncnc32)[C@H](O)[C@@H]1O` the growth was -34.6% (active).
In the case of `CN(CCNCc1ccccn1)CCNCc1ccccn1`, the growth is reported as -6% (active).
In the case of `CCN(CC)CCNCC(O)Cc1ccc(OC)cc1` (stereo not drawn), the growth is reported as 104%.
Molecule `CN1CCN(Cn2nc(-c3cc(Cl)cc(Cl)c3Cl)n(/N=C/c3ccc(Cl)cc3)c2=S)CC1` has a growth of 102%.
`Cn1cnc([N+](=O)[O-])c1N1c2ccncc2Sc2ccncc21` showed a growth of 86.7%.
`O=C(O)c1cccc2oc(-c3ccccc3O)nc12` gave a growth of 31.7%.
`Nn1c(CN2CCN(c3cc4c(cc3F)c(=O)c(C(=O)O)cn4C3CC3)CC2)n[nH]c1=S` gave a growth of 102%.
`Cc1ccc2nc(-c3ccc(-n4on4-c4ccc(/C=C/c5ccc(-n6on6-c6ccc(-c7nc8ccc(C)cc8s7)cc6)cc5S(=O)(=O)O)c(S(=O)(=O)O)c4)cc3)sc2c1` was tested, and the growth was 110%.
In the case of `CC(C)(C)NCC(O)COc1c(Br)c(Br)c(Br)c2c1OC(C)(C)C2` (stereo not drawn), the growth is reported as -63% (active).
